Sampled rows, rich in hits. Any-hit rate of the full collection: about 21%.
Pf growth 96h = P. falciparum growth inhibition at 96 hours | AID 504834 | Potency, µM (doses to about 28.7 µM), for the others: top-dose activity change, negative = inhibition, actives largely listed as inhibitors | P. falciparum luciferase reporter growth, 96 h | hit rate 6.9% among 320,000; further: potency means the concentration at half of the fitted maximal effect; on the % scale 0 is the no-effect control and ±100 the full control effect
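P. falciparum expressing integrated firefly luciferase grown in erythrocytes (2% hematocrit, 0.05% parasitemia final) with compounds for 96 hours at 37 C, 5% CO2. Growth inhibition read as loss of luminescence after adding luciferase detection reagent.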
Cycloheximide cs = affects cycloheximide protein synthesis inhibition readout, counter-screen; max response, %; cell reporter, cycloheximide protein synthesis inhibition counterscreen; hit rate 12% among 300,000; in the data active means max response mostly above about 13%, no sharp cut-off; inactive means mostly below about 14%; further: read at 38.3 µM for the half of the compounds with a filed dose; 0% is about no effect
Pf growth 48h = inhibits P. falciparum growth in the first generation, 48 h; hit rate 5.9% among 310,000; Potency, µM (series often up to 28.7 µM), for the others: at the top dose activity change, negative = inhibition, usual class: inhibitors; AID 504832; P. falciparum luciferase growth in erythrocytes, 48 h; further: potency means the concentration at half of the fitted maximal effect; on the % scale 0 is the no-effect control and ±100 the full control effect
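Luciferase-expressing P. falciparum in infected erythrocytes (2% hematocrit, 0.1% parasitemia final) in RPMI 1640/0.5% Albumax were exposed to compound for 48 hours at 37 C, 5% CO2; growth read as luminescence.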
Shiga inhibitor = blocks Shiga toxin action in Vero cells; Vero cells, Shiga toxin protein synthesis inhibition reporter; inhibition, % at 38.7 µM; hit rate 9.2% among 290,000; AID 2315; in the data active means inhibition mostly above about 28%, no sharp cut-off; inactive means mostly below about 43%; further: 0% is about no effect
HCV inhibitor = blocks hepatitis C virus | AID 651820 | Potency, µM (titrated, usually from 41.8 µM), for inactives: top-dose activity change, negative = inhibition, actives largely listed as inhibitors | hit rate 3.4% among 340,000 | Huh7.5.1 HCVcc-Cre infection, luciferase reporter, 44 h; further: potency means the concentration at half of the fitted maximal effect; on the % scale 0 is the no-effect control and ±100 the full control effect
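Cells (1,000/well) were plated 4 h before compound, then infected with HCVcc-Cre virus (~0.5 moi). After 44 h further culture, infection was read as luciferase luminescence following a 15 min substrate incubation at room temperature.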
HCMV inh = inhibitors of human cytomegalovirus | HFF cells, HCMV-luciferase reporter, 72 h; stronger effect = lower value | activity change, negative = inhibition, % at 57.5 µM | hit rate 4.5% among 410,000 | AID 1259415; in the data active means activity change below about -60%; inconclusive means no clear call, values can overlap the other calls; inactive means above about -39%; further: on the % scale 0 is the no-effect control and ±100 the full control effect
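Cell-based, HFFs, 1000 cells/well, 16 h 37C; cpds in DMSO + HCMV-luc, MOI 1 PFU/cell; 72 h 37C; OneGlo luminescence after 5 min RT; norm. to buffer vs Salinomycin 10uM.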
An asterisk follows results filed as active; i = inactive; ? = inconclusive; . = no result given; ! = not active in a repeat. Unless noted, the call rests on the fitted dose curve; in most records, active means well fitted inhibition curve with a large enough effect; inconclusive means small, poorly fitted or top-dose-only effect, or another doubt; inactive means no such curve, though single readings can be large or run the other way.

SMILES	Pf growth 96h	Cycloheximide cs	Pf growth 48h	Shiga inhibitor	HCV inhibitor	HCMV inh
N#Cc1cccc(C(c2nnnn2CCc2ccccc2)N2CCN(C3CCCCC3)CC2)c1 (configuration not stated)	?	-6	9%	-10	?	37
Cc1cc(C)n(-c2nc3ccccc3nc2N2CCC(C)CC2)n1	.	1	9.3µM*	40	-4%	-7
COc1ccc(/C=C/C(=O)Nc2nc3n(n2)C(c2ccccc2)C=C(c2ccccc2)N3)cc1 (configuration not stated)	.	.	.	.	.	-8
COCCNC(=O)C1CCCN(C(=O)c2nc(C)oc2C)CC1 (configuration not stated)	.	.	.	.	.	30
Nc1cccc(-c2cc3ccccc3oc2=O)c1	?	6	62%	8	-27%	?
COc1ccc(OC)c(NC(=O)c2cc(S(=O)(=O)N3CCCC3)cn2C)c1	38%	1	-15%	8	-28%	14
Cc1cc(C)nc(N/N=C/c2ccc3c(c2)OCCO3)n1	48%	25*	63%	59*	-4%	-10
COc1cccc(-c2nc(NCCN3CCOCC3)c3ccccc3n2)c1O	26%	-4	?	-21	10µM*	14
Cc1cccc(C)c1N(CC(=O)NCc1ccco1)C(=O)CNS(=O)(=O)c1ccc(F)cc1	6%	2	-31%	17	14%	12
Cc1cccc(OCC(=O)N(C)c2c(N)n(Cc3ccccc3)c(=O)[nH]c2=O)c1C	-8%	.	8%	.	12%	-22
COC(=O)c1cc2sccc2n1Cc1nc(-c2cccc(Cl)c2)oc1C	9.3µM*	-4	.	-12	1%	-65*!
CCOC(=O)C1=C(CBr)NC(=O)NC1C (configuration not stated)	40%	-3	27%	-2	32%	32
COc1ccc(C)cc1NC(=O)C(Sc1nnc(-c2ccncc2)n1-c1ccc(Cl)cc1)c1ccccc1 (configuration not stated)	10µM*	-5	?	13	?	12
Cc1ccc(Cl)cc1-n1ncc2c(N3CCCCCC3)ncnc21	.	.	.	.	.	-35
Cc1noc(C)c1S(=O)(=O)N(CC(=O)NCc1ccc(F)cc1)c1ccc(C(C)C)cc1	-4%	-1	?	-7	-6%	19
CCCS(=O)(=O)NC(=O)C1(C)CCCN(C(=O)/C=C/c2ccccc2)C1 (configuration not stated)	.	.	.	.	.	1
CC(=O)c1cccc(CN2CCCC(CCC(=O)NCc3ccc(C)o3)C2)c1 (configuration not stated)	10%	-2	?	3	?	-11
Nc1ccccc1SC1CC(=O)N(c2ccc3c(c2)OCCO3)C1=O (configuration not stated)	50%	38*	39%	69*	-15%	56
COc1ccc(N2CCN(c3ncnc4c3cnn4-c3ccc(C)c(Cl)c3)CC2)cc1	.	.	.	.	.	-39
COc1cccc(C(=O)N2c3ccc(C)cc3C(C)(c3ccccc3)CC2(C)C)c1 (configuration not stated)	.	.	.	.	.	-33
Cc1c(Cl)cccc1NC(=O)CCC(=O)N/N=C/c1ccc[nH]1	?	1	10%	12	1µM*	-100*
Oc1ccc(CN2CCN(Cc3ccccc3)CC2)c2cccnc12	.	-6	7%	-15	10µM*	52
CCOc1ccc(NC(=O)CSc2ncc3c(n2)-c2ccccc2N(C)S3(=O)=O)cc1	.	.	.	.	.	1
O=C(Cn1cnc(Cl)c1Cl)c1ccc(F)cc1	92%	2	?	25	-4%	41
O=C(C1CC(c2ccc(F)cc2)=NO1)N1CCCc2ccccc21 (configuration not stated)	2.1µM*	0	20%	17	-30%	9
SMILES	Pf growth 96h	Cycloheximide cs	Pf growth 48h	Shiga inhibitor	HCV inhibitor	HCMV inh
COc1ccc(C2=NOC(C(=O)Nc3cc(C)on3)C2)cc1OC (configuration not stated)	0%	-3	-15%	-4	-11%	50
N#Cc1nc(-c2cccs2)oc1NCc1ccccc1	3%	24*	?	29	6%	16
c1ccc(-n2cnc3cc(NCc4ccccn4)ccc32)cc1	?	59*	58%	82*	?	?
COCC(=O)NCc1nc2cccnc2n1Cc1ccc(F)cc1	.	.	.	.	.	5
CCOC(=O)c1c(C)n(-c2ccc(F)cc2)c2ccc(O)cc12	6%	-7	2.6µM*	-13	8.9µM*	.
C=CCOc1ccc(Br)cc1/C=N/O	26%	-6	.	-32	11µM*	-1
O=C(Nc1ccc(Cl)c([N+](=O)[O-])c1)Nc1nc2ccccc2s1	10µM*	4	?	22	.	.
O=C(NC1CCCCC1)N1CCN(Cc2ccco2)CC1	?	3	1%	22	11%	-63*
COc1ccc(CCC(=O)N2CCCC(Nc3ccc(C)c(C)c3)C2)cc1OC (configuration not stated)	?	23*	-26%	-7	-11%	-27
Cc1cc(C)n(C(=O)CCC(=O)Nc2ccc(C)c(C)c2)n1	12µM*	-2	.	-11	0%	-19
CCCCN(C(=O)C1CC(=O)N(CCc2ccc(OC)c(OC)c2)C1)c1c(N)n(CCCC)c(=O)[nH]c1=O (configuration not stated)	-1%	.	?	.	?	-26
COCCCN(C(=O)C1CCC1)c1c(N)n(Cc2ccccc2)c(=O)[nH]c1=O	-18%	.	3%	.	-4%	16
Cc1ccc(NC(=O)Cc2ccc(Cl)cc2)cc1S(=O)(=O)N1CCCCCC1	?	.	13µM*	.	10µM*	-26
Cc1cc(=O)n2nc(N3CCCC(C(=O)NCc4ccccc4Cl)C3)sc2n1 (configuration not stated)	?	-3	?	-4	11%	-25
O=c1[nH]c2cc3c(cc2cc1C(c1nnnn1C1CCCCC1)N1CCSCC1)OCCO3 (configuration not stated)	5%	0	13µM*	15	10%	-107*
CN(C)S(=O)(=O)c1ccc(Nc2ccc(-c3ccc4c(c3)OCCO4)nn2)cc1	5.9µM*	-2	?	25	-16%	-6
COc1ccc2[nH]c(=O)c(C(c3nnnn3C3CCCC3)N3CCN(Cc4ccc5c(c4)OCO5)CC3)cc2c1 (configuration not stated)	?	6	12µM*	22	?	-40
O=c1ccc2cc(S(=O)(=O)Nc3ccc(Br)cc3)ccc2o1	?	-2	3%	-11	-9%	-31
O=C(/C=C/c1ccccc1)/C=C/c1ccccc1	?	50*	-25%	134*	?	-73*
O=C(O)c1ccccc1Nc1ccccc1	8%	.	5%	.	5µM*	-5
CCc1nc(N2CCN(C(=O)c3ccccc3)CC2)c(C#N)c2c1COC(C)(C)C2	?	-6	9.3µM*	-20	?	-62*
COc1ccc(S(=O)(=O)N2CCC(C(=O)NC3CCCCC3)CC2)cc1C	?	-3	4%	-6	-10%	-12
Cc1ccccc1OCCNC(=O)c1ccco1	13%	36*	-24%	97*	2%	8

Screens deposited in PubChem by National Center for Advancing Translational Sciences (NCATS).
